In the library only some 1.2% were active in any assay of this set; here they are far more common.
RGS4-Gao reg: human RGS4-Galphao interaction regulation; AID 1415; binding response (% of control), % at 10 µM; actives 0.33% (n = 220,000); Multiplexed bead flow cytometry, RGS4-Galphao binding; actives lie on both sides; in the data active = binding response below about 49% or above about 150%; inactive = in between;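 also: fluorescent Galphao activated with aluminum fluoride binding bead-coupled RGS4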
Avidin bead fluor: compound fluoresces at 488/530 nm on avidin beads; compound fluorescence 488/530 nm, flow cytometry; stronger effect = higher value; fluorescence (KMESF) at 10 µM; actives 0.38% (n = 220,000); in the data active = fluorescence above about 47
RGS16-Gao HTS: regulators of human RGS16-Galphao interaction; O15492+P09471; bead-based flow cytometry RGS16-Galphao binding, fluorescence; actives lie on both sides; binding response (% of control), % at 10 µM; actives 0.38% (n = 220,000);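 also: Galphao activated by GDP with aluminum fluoride before binding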
Target sequence (O15492 whole entry, looked up): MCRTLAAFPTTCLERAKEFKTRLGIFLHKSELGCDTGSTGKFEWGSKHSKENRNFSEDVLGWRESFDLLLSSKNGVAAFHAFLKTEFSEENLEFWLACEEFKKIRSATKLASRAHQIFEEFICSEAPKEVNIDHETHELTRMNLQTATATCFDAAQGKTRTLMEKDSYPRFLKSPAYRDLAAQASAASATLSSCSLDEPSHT
Target sequence (P09471 whole entry, looked up): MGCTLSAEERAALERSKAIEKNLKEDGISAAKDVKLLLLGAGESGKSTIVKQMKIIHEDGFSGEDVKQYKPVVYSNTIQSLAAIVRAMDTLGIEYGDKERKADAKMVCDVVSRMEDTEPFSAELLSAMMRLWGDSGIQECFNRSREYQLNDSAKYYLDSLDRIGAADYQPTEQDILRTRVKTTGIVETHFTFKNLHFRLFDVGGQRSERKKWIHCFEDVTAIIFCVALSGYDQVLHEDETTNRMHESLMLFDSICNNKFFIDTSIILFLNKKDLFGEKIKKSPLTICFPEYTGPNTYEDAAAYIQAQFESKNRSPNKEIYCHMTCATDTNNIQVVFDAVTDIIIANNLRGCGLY
RGS7-Gao reg: regulators of human RGS7-Galphao interaction; P09471; Multiplexed bead flow cytometry, RGS7-Galphao binding; actives lie on both sides; binding response (% of control), % at 10 µM; actives 0.35% (n = 220,000); AID 1439; in the data active = binding response below about 49% or above about 150%; inconclusive = no clear call, values can overlap the other calls; inactive = in between;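 also: fluorescent Galphao held in activated GDP-AlF4 state binding bead-coupled RGS7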
RGS8-Gao reg: modulates binding of RGS8 to human Galphao. P09471. multiplexed bead flow cytometry; actives lie on both sides. response (percent of control binding), % at 10 µM. actives 0.34% (n = 220,000). AID 1423; in the data active = response below about 60% or above about 140%; inactive = in between;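 also: Galphao activated as the GDP aluminium fluoride complex binding bead-coupled RGS8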
GSH bead fluor: GSH bead compound fluorescence profile; GSH beads flow cytometry, compound fluorescence 488/530 nm; stronger effect = higher value; fluorescence (KMESF) at 10 µM; actives 0.25% (n = 190,000); in the data active = fluorescence above about 89;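 also: glutathione beads carrying GST-tagged Bcl family fusion proteins plus one bare bead set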
RGS-Gao: regulators of human RGS4-Galphao interaction; shares compounds with RGS16-Gao HTS; RGS4–Galpha-o binding response, % at 10 µM; AID 1504; actives 99% (n = 1,600); multiplexed bead flow cytometry, RGS–Galpha-o binding;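 also: fluorescently labeled Galpha-o bound to GDP with aluminium fluoride binding biotinylated RGS beads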
Biotin-avidin: biotin-avidin bead binding disruption counter-screen; 1,700 tested, under 10 active; AID 1783; inhibition, % at 10 µM; streptavidin beads, fluorescein-biotin binding, flow cytometry; shares compounds with RGS16-Gao HTS;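 active = inhibition above 50%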;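 also: median green fluorescence of gated singlet beads compared with DMSO control wells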
RGS8-Gao confirm: confirmation of regulators of human RGS8-Galphao interaction. shares compounds with RGS16-Gao HTS. bead-based flow cytometry RGS8-Galphao binding, fluorescence; actives lie on both sides. binding response (% of control), % at 10 µM. actives 3% (n = 1,700); in the data active = binding response below about 72% or above about 130%; inactive = in between;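 also: Galphao activated as GDP AlF4 complex before binding bead RGS8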
RGS7-Gao confirm: RGS7-Galphao interaction regulation, single point confirmation | shares compounds with RGS16-Gao HTS | bead-based flow cytometry RGS7-Galphao binding; actives lie on both sides | response (percent of control binding), % at 10 µM | actives 7.8% (n = 1,700) | AID 1837; in the data active = response below about 75% or above about 130%; inactive = in between;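 also: fluorescent Galphao activated with GDP and aluminum fluoride binding bead-coupled RGS7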
RGS16-Gao single: confirmation of regulators of human RGS16-Galphao interaction | shares compounds with RGS16-Gao HTS | actives 4% (n = 1,700) | AID 1838 | response (% of control binding), % at 10 µM | bead-based flow cytometry, RGS16-Galphao binding; actives lie on both sides; in the data active = response below about 74% or above about 130%; inactive = in between;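 also: Galphao activated as the GDP aluminium fluoride complex binding bead-coupled RGS16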
RGS4-Gao single: confirmation of regulators of human RGS4-Galphao interaction. RGS4-Galphao binding, multiplexed bead flow cytometry; actives lie on both sides. actives 4% (n = 1,700). binding response (% of control), % at 10 µM. shares compounds with RGS16-Gao HTS; in the data active = binding response below about 74% or above about 130%; inactive = in between
RGS19-Gao conf: confirmation of regulators of human RGS19-Galphao interaction; response (percent of control binding), % at 10 µM; shares compounds with RGS16-Gao HTS; AID 1841; bead-based flow cytometry RGS19-Galphao binding; actives lie on both sides; actives 5% (n = 1,700); in the data active = response below about 50% or above about 160%; inactive = in between
Hits are given with their value; - = inactive; ? = inconclusive; . = not tested or not shown; [ ] = remark or other dose. Unless noted, no rule for the calls is given here.

SMILES | RGS4-Gao reg | Avidin bead fluor | RGS16-Gao HTS | RGS7-Gao reg | RGS8-Gao reg | GSH bead fluor | RGS-Gao | Biotin-avidin | RGS8-Gao confirm | RGS7-Gao confirm | RGS16-Gao single | RGS4-Gao single | RGS19-Gao conf
C=CCNc1nc(Nc2ccccc2F)nc(OCC)n1 | - | - | - | - | - | - | . | . | . | . | . | . | .
O=C(Cc1ccc(Br)cc1)OCC(=O)c1ccc2c(c1)OCCO2 | 47 | - | - | 42 | 54 | - | . | - | - | - | - | - | -
O=C(COC(=O)c1c[nH]c(=O)[nH]c1=O)Nc1ccccc1Br | - | - | - | ? | - | . | . | . | . | . | . | . | .
COC(=O)CNC(=O)CN1c2cccc3cccc(c23)S1(=O)=O | - | - | - | - | - | - | . | . | . | . | . | . | .
COc1ccc(-n2nc(C(=O)NCC(=O)Nc3ccccn3)c3ccccc3c2=O)cc1Cl | 167[activator] | - | - | - | - | - | . | - | - | - | - | - | -
CC(=O)Oc1ccc2c(=O)c(Oc3ccccc3)c(C)oc2c1OC(C)=O | 49 | - | - | 43 | 54 | - | . | - | - | - | - | - | -
Cc1ccc(C)c(S(=O)(=O)Nc2ccccc2C(=O)Nc2cc(C)on2)c1 | - | - | - | - | - | - | . | . | . | . | . | . | .
CCN(CC)S(=O)(=O)c1cc(C(=O)Nc2cccnc2Cl)ccc1Cl | - | - | - | ? | - | - | . | . | . | . | . | . | .
CC(=O)Nc1ccc(S(=O)(=O)Nc2nc3ccccc3nc2Nc2ccc(O)cc2)cc1 | - | - | - | ? | - | . | . | . | . | . | . | . | .
CCc1ccccc1NCC(=O)Nc1ccc(Cl)c(C(F)(F)F)c1 | - | - | 20 | - | - | - | 94 | - | - | - | - | - | -
Cc1ccc(-n2sc3ccccc3c2=O)cc1S(=O)(=O)N1CCCCC1 | - | - | - | - | 43 | - | 75 | . | . | . | . | . | .
COc1ccc(C(=O)Nc2ccc(-c3cn4ccsc4n3)cc2)cc1S(=O)(=O)N1CCOCC1 | -46 | . | -56 | -7.2 | 17 | - | . | - | - | - | - | - | -
C=CCn1c(SCc2ccc(F)cc2)nnc1-c1sc2nc(C)cc(C)c2c1N | - | - | - | ? | - | . | . | . | . | . | . | . | .
O=C(COc1ccccc1[N+](=O)[O-])Nc1ccc(N2CCN(C(=O)c3cccs3)CC2)cc1 | - | - | - | - | - | - | . | . | . | . | . | . | .
Cc1ccc(NC(=S)N2CCN(C)CC2)c(C)c1 | - | - | 186.1[activator] | - | - | - | 106.7 | - | - | - | - | - | -
CSc1ccccc1NC(=O)C1C2CCC(C2)C1C(=O)O (centres undefined) | 24 | - | 21 | 33 | 40 | - | . | - | - | - | - | - | -
O=C(COc1ccccc1[N+](=O)[O-])Nc1ccc(Br)cc1 | - | - | - | ? | - | . | . | . | . | . | . | . | .
CN(C)S(=O)(=O)c1cccc(NC(=O)COC(=O)c2cc3ccccc3oc2=O)c1 | - | - | - | ? | - | . | . | . | . | . | . | . | .
CCN1/C(=C/c2ccc3cccc(C)c3[n+]2CC)Sc2ccccc21 | 196[activator] | - | - | 161[activator] | - | - | . | - | - | - | - | - | -
COc1ccc(CNCCC(c2ccc(OC(C)C)cc2)C(C)C)cc1OC (centres undefined) | - | - | - | - | 142.0[activator] | - | 117.3 | - | - | - | - | - | -

Screening results (PubChem BioAssay)
